Consider seven molecules from PubChem BioAssay (NCATS).

Inconclusive results are not listed. Active and inactive are the calls of the source. Unless noted, calls come from the whole dose curve.

In experiment [1] the target is Androgen receptor (Homo sapiens) (UniProt P10275). Nature of the experiment: qHTS assay for small molecule antagonists of androgen receptor signaling (AID 588516; active = well fitted curve in the direction sought with a large enough effect in the signal ratio, with a control signal flat, not every such curve was filed as active; the % refers to the signal ratio; note: % is set by controls: 0 for no effect and ±100 for the full control effect). The procedure, abridged:
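Antagonist mode: inhibition of R1881-stimulated (10 nM final) bla reporter in GeneBLAzer AR HEK 293 cells, 16 h at 37C, compounds titrated. IC50 and efficacy from Hill-equation fits of 405/460–530 nm FRET ratios.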
A general note: qHTS replaces the single test concentration by a dilution series.

Experiment [2] concerns the target Glucocorticoid receptor (Homo sapiens) (UniProt P04150). The experiment in a line: qHTS assay for small molecule agonists of glucocorticoid receptor signaling (AID 588532; active = well fitted curve in the direction sought with a large enough effect in the signal ratio, with a control signal flat; the % refers to the signal ratio;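 note: 100% = dexamethasone at 0.1 µM and 0% = DMSO only wells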). To be noted: HeLa MMTV-bla, beta-lactamase ratio, agonist, 18 h; stronger effect = higher value; percent of dexamethasone control, DMSO zero. The procedure, abridged:
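HeLa GRE-bla reporter cells; 18 h compound exposure at 37 C; 2 h CCF4 loading at room temperature; fluorescence at 460 and 530 nm; EC50 by Hill equation.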

The target is the same in experiment [3]. Nature of the experiment: qHTS assay for small molecule antagonists of glucocorticoid receptor signaling (AID 588533; active = well fitted inhibition curve with a large enough effect in the signal ratio, with a control signal flat, not every such curve was filed as active; the % refers to the signal ratio; note: % is set by controls: 0 for no effect and ±100 for the full control effect). In short, it runs like this:
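Antagonist-mode qHTS: compound titrations added to GRE-bla HeLa cells, then dexamethasone 2 nM final; 18 h, 37 C. CCF4 FRET fluorescence normalized to dexamethasone and DMSO; IC50 from Hill fit.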

Experiment [4] deals with Peroxisome proliferator-activated receptor gamma (Homo sapiens) (UniProt P37231). The experiment in a line: qHTS assay for small molecule agonists of peroxisome proliferator-activated receptor gamma signaling (AID 588536; active = well fitted curve in the direction sought with a large enough effect in the signal ratio, with a control signal flat, not every such curve was filed as active; the % refers to the signal ratio;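 note: 0% = DMSO basal wells and 100% = rosiglitazone at 2 µM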). The procedure, abridged:
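Ratiometric blue/green fluorescence (405 nm excitation; 460 and 530 nm emission) from CCF4-loaded HEK293 reporter cells serves as signal. Exposure to test compounds lasts 16 h at 37 C in medium containing 1% charcoal/dextran-treated serum.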

Experiment [5] can be described thus: qHTS assay for small molecule agonists of retinoid X receptor alpha signaling (AID 588544).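 For activation: 0% = DMSO basal wells and 100% = reference agonist.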 To be noted: HEK293T RXRa-UAS-bla, beta-lactamase reporter, 18 h; 530 nm emission.
The target of experiment [6] is Retinoic acid receptor RXR-alpha (Homo sapiens) (UniProt P19793). The experiment is described as above.
Sequence of Retinoic acid receptor RXR-alpha (Homo sapiens) (P19793 whole entry, looked up): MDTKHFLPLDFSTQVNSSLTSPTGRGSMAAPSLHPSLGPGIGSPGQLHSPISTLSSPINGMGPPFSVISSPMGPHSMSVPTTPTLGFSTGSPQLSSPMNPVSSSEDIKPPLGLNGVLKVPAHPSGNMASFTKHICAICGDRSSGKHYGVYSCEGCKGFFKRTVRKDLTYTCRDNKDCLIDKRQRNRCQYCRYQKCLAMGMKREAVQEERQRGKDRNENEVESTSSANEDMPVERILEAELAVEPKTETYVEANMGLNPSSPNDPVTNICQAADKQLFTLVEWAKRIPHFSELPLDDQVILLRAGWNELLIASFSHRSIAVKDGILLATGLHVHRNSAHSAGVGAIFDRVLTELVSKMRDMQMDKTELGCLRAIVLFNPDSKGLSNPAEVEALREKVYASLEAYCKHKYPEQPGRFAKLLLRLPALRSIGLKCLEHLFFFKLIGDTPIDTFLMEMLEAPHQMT
In experiment [7] the target is Voltage-gated inwardly rectifying potassium channel KCNH2 (Homo sapiens) (UniProt Q12809). Nature of the experiment: qHTS Assay for Small Molecule Inhibitors of the Human hERG Channel Activity (AID 588834; active = well fitted inhibition curve with a large enough effect;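 note: top concentration of the series differs between compounds; % is set by controls: 0 for no effect and ±100 for the full control effect; lower thallium flux fluorescence means stronger hERG block; nearly all actives have a fitted effect of over 50% in size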). The procedure, abridged: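 Kinetic FDSS fluorescence; U2OS + hERG BacMam (~100 virus particles/cell); FluxOR Tl+ flux; ~10 min cpd; AC50 (Hill).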
Sequence of Voltage-gated inwardly rectifying potassium channel KCNH2 (Homo sapiens) (Q12809 whole entry, looked up): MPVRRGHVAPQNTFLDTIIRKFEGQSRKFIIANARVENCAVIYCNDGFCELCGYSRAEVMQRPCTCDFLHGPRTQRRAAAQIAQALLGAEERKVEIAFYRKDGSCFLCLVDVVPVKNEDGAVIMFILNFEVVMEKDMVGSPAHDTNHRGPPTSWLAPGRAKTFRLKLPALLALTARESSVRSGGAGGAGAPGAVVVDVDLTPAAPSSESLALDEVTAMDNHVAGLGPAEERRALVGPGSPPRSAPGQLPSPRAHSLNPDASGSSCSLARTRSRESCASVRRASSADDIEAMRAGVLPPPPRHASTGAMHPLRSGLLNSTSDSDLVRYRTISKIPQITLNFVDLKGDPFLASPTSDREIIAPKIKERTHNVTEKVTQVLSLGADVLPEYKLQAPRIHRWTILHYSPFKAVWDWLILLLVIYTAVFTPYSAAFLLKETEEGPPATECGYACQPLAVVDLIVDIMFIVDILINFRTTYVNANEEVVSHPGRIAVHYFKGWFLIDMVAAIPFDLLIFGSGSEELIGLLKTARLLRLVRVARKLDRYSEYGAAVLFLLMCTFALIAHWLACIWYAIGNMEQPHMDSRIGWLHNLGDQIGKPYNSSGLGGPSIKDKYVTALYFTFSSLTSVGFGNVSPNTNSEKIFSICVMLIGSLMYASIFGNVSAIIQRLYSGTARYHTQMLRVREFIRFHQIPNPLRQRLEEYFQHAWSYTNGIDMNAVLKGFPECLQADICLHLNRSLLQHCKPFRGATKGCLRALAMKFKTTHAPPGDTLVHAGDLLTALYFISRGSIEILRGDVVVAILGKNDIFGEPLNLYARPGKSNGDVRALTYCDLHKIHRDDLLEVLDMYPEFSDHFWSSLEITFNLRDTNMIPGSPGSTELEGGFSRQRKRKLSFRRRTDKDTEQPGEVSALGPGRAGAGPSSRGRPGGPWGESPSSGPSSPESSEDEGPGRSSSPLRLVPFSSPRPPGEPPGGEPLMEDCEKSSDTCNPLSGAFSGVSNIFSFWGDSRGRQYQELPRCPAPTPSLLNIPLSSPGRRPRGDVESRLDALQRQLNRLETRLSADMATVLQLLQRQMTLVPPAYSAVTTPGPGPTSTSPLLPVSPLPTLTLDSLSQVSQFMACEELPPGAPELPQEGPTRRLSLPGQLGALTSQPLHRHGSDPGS
The nature of experiment [8]: qHTS assay for small molecule activators of the p53 signaling pathway (AID 651743; active = well fitted activation curve with a large enough effect in the signal ratio, not every such curve was filed as active; the % refers to the signal ratio; note: series mostly up to about 92 µM; % of control where 0% means no effect). The conditions noted are these: HCT-116 p53RE-bla, beta-lactamase FRET ratio, 16 h; stronger effect = higher value. The procedure, abridged: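 p53RE-bla HCT-116 cells carrying a beta-lactamase reporter under p53 response elements were exposed to compounds for 16 hours at 37 C. Reporter activity read as fluorescence after 2 hours at room temperature with LiveBLAzer B/G FRET substrate.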

Experiment [9] can be described thus: qHTS assay for small molecule activators of the nuclear factor-kappa B (NF-kB) signaling pathway (AID 651749; active = well fitted activation curve with a large enough effect in the signal ratio; the % refers to the signal ratio; note: series mostly up to about 77 µM; % of control where 0% means no effect). To be noted: NF-kB-bla ME-180 cells, beta-lactamase FRET ratio, 16 h; stronger effect = higher value. In short, it runs like this: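 NF-kB-bla ME-180 cells carrying a beta-lactamase reporter under an NF-kB response element, 2,000 cells/well, exposed to compound for 16 hr at 37C; FRET-based beta-lactamase fluorescence read-out of pathway activation.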

For experiment [10], the target named is Bile acid receptor (Homo sapiens) (UniProt Q96RI1). Nature of the experiment: qHTS assay for small molecule antagonists of farnesoid X receptor signaling (AID 588526). Note: % is set by controls: 0 for no effect and ±100 for the full control effect. The procedure, abridged:
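Antagonist mode: titrated compounds tested against chenodeoxycholic acid stimulation (normalized to 50 uM CDCA and DMSO) in GeneBLAzer HEK293T cells for 16 h. Beta-lactamase read by CCF4 fluorescence; IC50 from Hill fits.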

Experiment [11] in a line: qHTS assay for small molecule antagonists of peroxisome proliferator-activated receptor delta signaling (AID 588535; active = well fitted inhibition curve with a large enough effect in the signal ratio, with a control signal flat, not every such curve was filed as active; the % refers to the signal ratio;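 for max response: cells co-treated with a PPAR-delta agonist as stimulator during compound exposure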). The conditions noted are these: HEK293T PPARd-UAS-bla, beta-lactamase FRET ratio, 18 h; 460 nm channel. The procedure, abridged:
(§1)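 Antagonist-mode beta-lactamase reporter (GeneBLAzer PPAR-delta-UAS-bla) in HEK293T cells, 2% charcoal/dextran FBS, 4000 cells/well. Compound titrations, 18 h at 37 C; CCF4 ratio read, IC50 and efficacy from Hill fits.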

Experiment [12] addresses Peroxisome proliferator-activated receptor delta (Homo sapiens) (UniProt Q03181). The description is as above. In short, it runs like this: as §1
The target of experiment [13] is Peroxisome proliferator-activated receptor gamma (Homo sapiens) (UniProt P37231). The experiment in a line: qHTS assay for small molecule antagonists of peroxisome proliferator-activated receptor gamma signaling (AID 588537; active = well fitted inhibition curve with a large enough effect in the signal ratio, with a control signal flat, not every such curve was filed as active; the % refers to the signal ratio;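 note: reporter cells co-stimulated with 50 nM rosiglitazone agonist during compound treatment; % of control where 0% means no effect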). In short, it runs like this: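 PPARγ-UAS-bla HEK293 cells (3000/well) in 1% charcoal/dextran-stripped FBS are treated with compound, then stimulated with 50 nM rosiglitazone for 16 h at 37 °C. Read-out is CCF4 β-lactamase fluorescence after 2 h at RT. IC50 comes from Hill fits normalised to rosiglitazone and DMSO.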
Sequence of Peroxisome proliferator-activated receptor gamma (Homo sapiens) (P37231 whole entry, looked up): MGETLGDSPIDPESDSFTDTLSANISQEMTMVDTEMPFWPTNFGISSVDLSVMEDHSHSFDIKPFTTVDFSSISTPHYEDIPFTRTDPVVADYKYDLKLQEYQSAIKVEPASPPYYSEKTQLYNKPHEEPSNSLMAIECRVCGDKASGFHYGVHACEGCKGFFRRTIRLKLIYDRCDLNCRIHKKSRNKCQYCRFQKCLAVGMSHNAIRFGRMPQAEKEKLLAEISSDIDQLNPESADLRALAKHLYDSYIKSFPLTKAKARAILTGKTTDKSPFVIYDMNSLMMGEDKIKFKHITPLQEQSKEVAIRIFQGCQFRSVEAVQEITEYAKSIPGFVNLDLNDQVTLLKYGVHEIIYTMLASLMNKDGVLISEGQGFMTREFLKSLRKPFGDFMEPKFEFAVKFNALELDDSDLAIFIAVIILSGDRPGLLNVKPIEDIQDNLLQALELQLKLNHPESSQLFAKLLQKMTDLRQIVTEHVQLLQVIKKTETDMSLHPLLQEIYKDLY

In experiment [14] the target is Vitamin D3 receptor (Homo sapiens) (UniProt P11473). Nature of the experiment: qHTS assay for small molecule antagonists of vitamin D receptor signaling (AID 588541).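 Note: receptor activated by calcitriol during compound treatment; series mostly up to about 77 µM; % is set by controls: 0 for no effect and ±100 for the full control effect.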 The procedure, abridged:
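VDR-UAS-bla HEK293T cells in 2% charcoal-stripped FBS were stimulated with 1-alpha,25-dihydroxyvitamin D3 (3 nM final) plus compound for 16 h at 37 C. The beta-lactamase CCF4 readout was normalized to 50 nM agonist and DMSO, and Hill fits gave IC50.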

Experiment [15] shares this target. Nature of the experiment: qHTS assay for small molecule agonists of vitamin D receptor signaling (AID 588543).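 Note: 0% = DMSO basal and 100% = reference agonist control.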 In short, it runs like this: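 Agonist-mode beta-lactamase reporter: HEK293T VDR-UAS-bla cells in charcoal-stripped 2% FBS, compound series 16 h 37 C, CCF4 2 h RT. EC50 from Hill fit, scaled against DMSO and 50 nM calcitriol control.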
Experiment [16] deals with Thyroid hormone receptor beta (Homo sapiens) (UniProt P10828). The experiment in a line: qHTS assay for small molecule agonists of thyroid hormone receptor beta signaling (AID 588545).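 Note: 0% = DMSO only and 100% = 10 nM T3.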 In short, it runs like this: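 Stimulation of a TR-driven beta-lactamase reporter was quantified in GripTite HEK 293 cells. Compound series ran for 18 hrs; curves were normalized to T3 and DMSO controls and fitted to yield EC50.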

The nature of experiment [17]: qHTS assay for small molecule antagonists of retinoid X receptor alpha signaling (AID 588546; active = well fitted inhibition curve with a large enough effect in the signal ratio, with a control signal flat, not every such curve was filed as active; the % refers to the signal ratio). The conditions noted are these: HEK293T RXRa-UAS-bla, beta-lactamase ratio, antagonist mode; measured here: W530 green channel, cytotoxicity proxy. In short, it runs like this: (§2)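 Beta-lactamase reporter inhibition, read as CCF4 fluorescence ratio (ex 405, em 460/530 nm) after 2 h at RT. HEK293T UAS-bla cells, 2500/well, were stimulated with 9-cis-RA at 500 or 100 nM final alongside test compound for 18 h at 37 C.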

The target in experiment [18] is Retinoic acid receptor RXR-alpha (Homo sapiens) (UniProt P19793). Described as above. To be noted: HEK293T RXRa-UAS-bla, beta-lactamase ratio, antagonist mode. In short, it runs like this: as §2
Experiment [19] concerns the target Thyroid hormone receptor beta (Homo sapiens) (UniProt P10828). The experiment in a line: qHTS assay for small molecule antagonists of thyroid hormone receptor beta signaling (AID 588547; active = well fitted inhibition curve with a large enough effect in the signal ratio, with a control signal flat, not every such curve was filed as active; the % refers to the signal ratio). To be noted: TR-UAS-bla HEK293, beta-lactamase ratio, antagonist mode, 18 h. In short, it runs like this:
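TR-UAS-bla GripTite HEK293 cells in 2% charcoal/dextran FBS medium; compounds 0.59 nM to 92 uM with T3 at 0.4nM final, 18 h at 37 C. Beta-lactamase read by CCF4 fluorescence (460/530 nm); Hill fits gave IC50 and efficacy.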

Experiment [20] is described as follows: qHTS assay for small molecule agonists of the antioxidant response element (ARE) signaling pathway (AID 651741; active = well fitted activation curve with a large enough effect in the signal ratio; the % refers to the signal ratio; note: % of control where 0% means no effect). In short, it runs like this: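 CellSensor ARE-bla HepG2 cells (2,000/well) carrying ARE-driven beta-lactamase, exposed 16 h at 37 C. LiveBLAzer B/G FRET substrate added for 2 h at room temperature; fluorescence intensity read.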

Sequence of Glucocorticoid receptor (Homo sapiens) (P04150 whole entry, looked up): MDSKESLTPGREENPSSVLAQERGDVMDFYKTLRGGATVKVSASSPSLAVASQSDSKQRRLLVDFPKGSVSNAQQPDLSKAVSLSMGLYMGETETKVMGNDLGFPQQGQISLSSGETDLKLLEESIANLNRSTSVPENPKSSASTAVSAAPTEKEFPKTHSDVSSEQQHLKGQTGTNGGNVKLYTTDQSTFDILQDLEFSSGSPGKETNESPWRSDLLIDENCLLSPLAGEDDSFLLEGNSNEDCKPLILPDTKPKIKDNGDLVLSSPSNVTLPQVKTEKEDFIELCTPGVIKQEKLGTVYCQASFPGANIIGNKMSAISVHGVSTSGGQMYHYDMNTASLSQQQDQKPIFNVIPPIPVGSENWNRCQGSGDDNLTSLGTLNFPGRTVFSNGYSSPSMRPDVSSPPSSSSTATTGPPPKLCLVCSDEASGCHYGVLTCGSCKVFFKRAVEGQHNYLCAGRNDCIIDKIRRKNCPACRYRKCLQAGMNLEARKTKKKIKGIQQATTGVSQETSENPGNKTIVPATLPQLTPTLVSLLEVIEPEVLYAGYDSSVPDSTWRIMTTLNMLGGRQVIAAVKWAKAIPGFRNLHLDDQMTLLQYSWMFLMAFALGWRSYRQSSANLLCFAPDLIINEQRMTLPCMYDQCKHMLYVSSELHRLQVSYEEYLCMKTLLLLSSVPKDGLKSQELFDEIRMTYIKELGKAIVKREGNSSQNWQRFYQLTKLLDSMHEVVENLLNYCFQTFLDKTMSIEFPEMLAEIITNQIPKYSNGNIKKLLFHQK
Sequence of Peroxisome proliferator-activated receptor delta (Homo sapiens) (Q03181 whole entry, looked up): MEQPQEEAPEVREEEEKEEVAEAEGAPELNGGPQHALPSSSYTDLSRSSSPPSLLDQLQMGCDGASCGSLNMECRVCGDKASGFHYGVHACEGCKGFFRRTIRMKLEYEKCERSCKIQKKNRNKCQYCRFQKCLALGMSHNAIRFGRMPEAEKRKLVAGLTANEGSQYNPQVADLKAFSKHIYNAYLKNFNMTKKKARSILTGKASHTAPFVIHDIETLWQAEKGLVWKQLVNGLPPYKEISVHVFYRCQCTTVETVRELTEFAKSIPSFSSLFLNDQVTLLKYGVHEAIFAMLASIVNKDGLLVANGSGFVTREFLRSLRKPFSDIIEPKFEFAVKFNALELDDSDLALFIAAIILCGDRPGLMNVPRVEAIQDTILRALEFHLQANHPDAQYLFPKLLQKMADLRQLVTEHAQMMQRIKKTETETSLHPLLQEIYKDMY
Sequence of Vitamin D3 receptor (Homo sapiens) (P11473 whole entry, looked up): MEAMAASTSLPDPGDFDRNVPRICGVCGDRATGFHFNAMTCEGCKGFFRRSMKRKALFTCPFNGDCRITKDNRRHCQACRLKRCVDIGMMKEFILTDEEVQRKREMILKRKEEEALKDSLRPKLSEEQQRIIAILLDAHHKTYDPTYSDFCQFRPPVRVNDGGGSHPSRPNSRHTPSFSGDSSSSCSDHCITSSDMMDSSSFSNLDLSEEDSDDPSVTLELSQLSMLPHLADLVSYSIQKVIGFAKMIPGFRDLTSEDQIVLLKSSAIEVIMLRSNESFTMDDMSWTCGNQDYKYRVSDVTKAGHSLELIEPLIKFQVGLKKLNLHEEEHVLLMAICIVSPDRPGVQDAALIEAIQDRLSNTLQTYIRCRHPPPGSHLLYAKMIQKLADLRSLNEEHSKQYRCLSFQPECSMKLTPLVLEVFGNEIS
Sequence of Androgen receptor (Homo sapiens) (P10275 whole entry, looked up): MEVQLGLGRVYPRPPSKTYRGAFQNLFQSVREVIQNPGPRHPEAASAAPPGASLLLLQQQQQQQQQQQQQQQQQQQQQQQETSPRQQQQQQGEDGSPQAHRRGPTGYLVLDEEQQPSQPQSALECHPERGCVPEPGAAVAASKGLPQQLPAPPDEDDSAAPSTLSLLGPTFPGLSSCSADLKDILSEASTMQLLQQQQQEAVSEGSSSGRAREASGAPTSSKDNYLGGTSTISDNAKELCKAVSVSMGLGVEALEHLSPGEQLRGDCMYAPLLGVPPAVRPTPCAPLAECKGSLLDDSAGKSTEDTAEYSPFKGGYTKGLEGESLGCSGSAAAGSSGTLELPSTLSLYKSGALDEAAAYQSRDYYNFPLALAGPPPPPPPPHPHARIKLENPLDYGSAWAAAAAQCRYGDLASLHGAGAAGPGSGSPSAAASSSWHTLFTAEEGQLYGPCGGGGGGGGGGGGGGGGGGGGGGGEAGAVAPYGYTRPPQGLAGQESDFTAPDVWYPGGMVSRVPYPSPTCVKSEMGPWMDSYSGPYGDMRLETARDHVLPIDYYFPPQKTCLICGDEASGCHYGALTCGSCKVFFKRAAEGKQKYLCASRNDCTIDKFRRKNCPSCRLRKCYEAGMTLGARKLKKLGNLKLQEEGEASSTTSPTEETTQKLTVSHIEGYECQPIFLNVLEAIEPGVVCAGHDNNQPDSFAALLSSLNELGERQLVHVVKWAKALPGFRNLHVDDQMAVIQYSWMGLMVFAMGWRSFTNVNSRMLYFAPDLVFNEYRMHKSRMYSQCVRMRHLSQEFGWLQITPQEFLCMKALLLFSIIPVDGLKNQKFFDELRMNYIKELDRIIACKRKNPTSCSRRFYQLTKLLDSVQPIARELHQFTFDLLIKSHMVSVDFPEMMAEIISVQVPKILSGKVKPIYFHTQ

With `O=C(Cl)c1ccccc1[N+](=O)[O-]`, the outcome in experiment [1], in [3], in experiment [4] and in experiment [6] was inactive. Moreover, the activation is -0.396% (inactive) in [2], 0.51% (inactive) in experiment [8] and -0.445% (inactive) in [9]. For the same molecule, the max response in experiment [5] was -17.2%. Also, in experiment [7], the Potency result was “inactive”.
For `CC(=O)Nc1cccc(N)c1`, the result in experiment [10], in experiment [3], in experiment [4], in experiment [13], in experiment [14] and in experiment [15] was inactive. Further, the call in experiment [6] and in experiment [16] was inactive. Further, the activation in experiment [2] was -4.95% (inactive); in [8], 1.81% (inactive); in experiment [9], 0.511% (inactive). The max response in experiment [11] is 38.5%; in experiment [5], -8.93%; in experiment [17] it was -0.371%; in experiment [18] it was 6.6% (inactive). The Potency entry in experiment [12] and in experiment [7] was “inactive” throughout. Besides, the activity change % (negative = inhibition) in experiment [19] was -3.78% (inactive).
`O=C1CCCCC1`: the molecule was classed as inactive in experiment [1], in experiment [4], in experiment [13], in experiment [15] and in experiment [6]. The activation in [2] is -2.34% (inactive); in experiment [9] it was -1.28% (inactive). Further, the max response in experiment [11] is 1.87%; in experiment [5], -9.55%; in experiment [17], -8.36%; in experiment [18], -0.633% (inactive). For the same molecule, the Potency result in [12], in [7] and in experiment [20] was “inactive” each time. Further, the activity change % (negative = inhibition) in experiment [19] is -11.2% (inactive).
Turning to `CCCC(Cl)CCCC(Cl)CCC(Cl)CCC(Cl)CCC(Cl)CCCC(Cl)CCC` (centres undefined), the molecule was classed as inactive in [1], in [3], in [4], in experiment [14], in experiment [15] and in experiment [6]. For the same molecule, in experiment [16], the molecule was called inactive. Besides, the activation in experiment [2] was 3.07% (inactive); in experiment [8], 0.55% (inactive); in [9], 0.0275% (inactive). Further, the max response in experiment [11] is -30.6%; in experiment [5] it was -10.5%; in [17], -0.455%. The Potency entry in [12] and in [7] was “inactive” in each case. For the same molecule, in experiment [19], the activity change % (negative = inhibition) was -14.9% (inactive).
For `BrC(Br)C(Br)Br`, the molecule was called inactive in experiment [1], in experiment [4], in [13], in [14], in experiment [15] and in [6]. The activation was -1.02% (inactive) in experiment [2], -2.69% (inactive) in experiment [8] and 2.53% (inactive) in experiment [9]. Besides, the max response in experiment [11] was -3.11%; in experiment [5], -10.8%; in [17] it was -6.63%. The Potency entry in [12] is “inactive”.
Regarding `O=C(O)CCSSCCC(=O)O`, the outcome in experiment [1], in [3], in experiment [4], in experiment [14], in [6] and in experiment [16] was inactive. Besides, the activation in [2] is -5.98% (inactive); in experiment [9] it was -1.14% (inactive). Further, the max response in experiment [11] is 29.9%; in experiment [5], 1.51%; in [17], -12%; in experiment [18] it was -2.74% (inactive). In addition, the Potency result in experiment [12], in experiment [7] and in [20] was “inactive” in each case. In addition, in experiment [19], the activity change % (negative = inhibition) is -3.23% (inactive).
With `c1ccsc1`, the outcome in experiment [1], in experiment [3], in experiment [4], in experiment [13], in experiment [14] and in experiment [6] was inactive. Further, the outcome in experiment [16] was inactive. Moreover, the max response in experiment [11] was -2.14%; in [5], -5.29%; in [17], -0.2%; in [18] it was -6.87% (inactive). The Potency entry in experiment [12], in experiment [7] and in experiment [20] was “inactive” throughout. For the same molecule, the activity change % (negative = inhibition) in [19] is -13.7% (inactive). The activation in experiment [8] is 1.47% (inactive); in experiment [9] it was 0.633% (inactive).
